Assay outcomes: PubChem BioAssay, National Center for Advancing Translational Sciences (NCATS)
Most compounds without a hit are left out; they make up all but 7.4% or so of the library.
FLuc modulator: inhibits or activates purified firefly luciferase, miR-21 counter-screen. P08659. purified FLuc, Km substrates, luminescence inhibition. 360,000 compounds, 6.9% hits. Potency, µM (series often up to 57.5 µM), without a hit: top-dose activity change, negative = inhibition, actives largely listed as inhibitors;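 note: plate controls were vehicle for no effect and reference inhibitor for full effect; nearly all actives have a fitted effect of over 55% in size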
Target sequence (P08659 whole entry, looked up): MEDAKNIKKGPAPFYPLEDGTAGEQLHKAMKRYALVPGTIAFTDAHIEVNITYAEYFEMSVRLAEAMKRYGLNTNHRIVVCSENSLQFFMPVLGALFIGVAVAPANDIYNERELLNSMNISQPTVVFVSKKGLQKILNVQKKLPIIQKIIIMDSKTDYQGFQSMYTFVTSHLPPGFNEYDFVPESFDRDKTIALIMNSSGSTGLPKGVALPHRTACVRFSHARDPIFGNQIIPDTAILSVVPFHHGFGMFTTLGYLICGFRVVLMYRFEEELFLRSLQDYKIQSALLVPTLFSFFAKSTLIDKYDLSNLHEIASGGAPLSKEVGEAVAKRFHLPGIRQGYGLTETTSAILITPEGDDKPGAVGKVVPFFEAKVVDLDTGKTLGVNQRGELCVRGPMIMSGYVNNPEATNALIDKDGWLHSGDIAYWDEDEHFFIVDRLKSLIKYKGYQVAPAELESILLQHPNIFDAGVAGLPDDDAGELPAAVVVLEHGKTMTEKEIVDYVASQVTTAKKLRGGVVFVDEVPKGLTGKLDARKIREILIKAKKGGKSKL
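Biochemical qHTS of compounds, final roughly 60 µM downward over six points, against 10 nM purified firefly luciferase using Km concentrations of substrates (10 uM D-luciferin, 10 uM ATP) in Tris acetate pH 7.5 buffer; luminescence output.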
ELG1 genotoxic: genotoxicity induction in ELG1-luciferase HEK293T cells. HEK293T ELG1-luciferase reporter, luminescence, 16 h. Potency, µM (doses to about 46 µM), for the others: at the top dose activity change, positive = activation, hits mostly activators. 330,000 compounds, 1.3% hits; note: % of control where 0% means no effect; nearly all actives have a fitted effect of over 60% in size
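Cells (2,000/well) expressing the ELG1-luciferase fusion are dosed by pin tool and kept 16 hr at 37 °C, 5% CO2. Signal comes from ONE-Glo luciferase reagent after 30 min at room temperature.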
SMN2 splice up: enhancers of SMN2 splice variant expression | 210,000 compounds, 2.8% hits | Potency, µM (doses to about 46.1 µM), for inactives: at the top dose activity change, positive = activation, hits mostly activators | HEK293 SMN2-luciferase splicing reporter, luminescence, 30-36 h; note: % of control where 0% means no effect; nearly all actives have a fitted effect of over 55% in size
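HEK293 cells carry an SMN2 minigene-luciferase reporter in which exon 7 inclusion puts luciferase in frame. Cells were seeded at 2000 cells/well, attached for 10-12 hours, then exposed to compounds for 30-36 hours at 37C before ONE-Glo luminescence.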
NPC1 promoter act: activates the NPC1 promoter; 320,000 compounds, 2.4% hits; Huh7 NPC1 promoter luciferase reporter, 24 h; Potency, µM (series often up to 9.22 µM), without a hit: at the top dose activation, actives largely listed as activators; note: % of control where 0% means no effect; nearly all actives have a fitted effect of over 60% in size
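Luciferase expression driven by the NPC1 promoter was measured in stably transfected Huh7 cells after a 24 h compound incubation, using a luciferase reagent and a luminescence read.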
Rab9 prom act: Rab9 promoter activation; Huh7 Rab9 promoter-luciferase reporter, luminescence, 24 h; Potency, µM (series often up to 9.22 µM), for the others: top-dose activation, negative = inhibition, actives largely listed as activators; 320,000 compounds, 2.8% hits; AID 485297; note: % of control where 0% means no effect; nearly all actives have a fitted effect of over 60% in size
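Cells were plated at 1500 per well in reduced-serum medium with 10% FBS and left 2 h. Compound in DMSO was then added for 24 h at 37 °C. Reporter signal was read by luminescence after 10 min with luciferase detection reagent.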
KinaseGlo FLuc: blocks Kinase-Glo luciferase, a counter-screen artifact; Q27757; Kinase-Glo luciferase, ATP luminescence, 8 min; Potency, µM (top dose mostly 38.3 µM), without a hit: at the top dose activity change, negative = inhibition, most hits filed as inhibitors; 200,000 compounds, 0.28% hits; note: % is set by controls: 0 for no effect and ±100 for the full control effect; nearly all actives have a fitted effect of over 60% in size
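Compound is pinned into ATP-containing buffer (10 uM ATP, imidazole pH 7.2, 7 mM MgCl2). Kinase-Glo luciferase reagent is then added. Light output is recorded following an 8-min room-temperature incubation.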
The depositor's hits bear a star; u = inconclusive; x = no result given; [ ] = another dose, or the depositor's remark. Calls come from the whole dose curve; as a rule, active = well fitted curve in the direction sought with a large enough effect; inconclusive = small, poorly fitted or top-dose-only effect, or another doubt; inactive = no such curve, though single readings can be large; an effect the other way counts as inactive or inconclusive. Potency is the fitted concentration of half-maximal effect.

SMILES	FLuc modulator	ELG1 genotoxic	SMN2 splice up	NPC1 promoter act	Rab9 prom act	KinaseGlo FLuc
Cc1cc(C)cc(NC(=O)N2CCNC(=O)C2CC(=O)Nc2cc(Cl)ccc2Cl)c1 (stereo not given)	-2.9%	-5.5%	x	-5.9%	4.3%	x
CC(C)N(Cc1ccccc1)C(=O)c1cc2ccc3cccnc3c2[nH]1	19µM*	x	x	x	x	x
CCOC(=O)N1CCC(N2C(=O)c3ccccc3C2Nc2c(C)cccc2C)CC1 (stereo not given)	0.1%	-1.1%	-7.4%	-0.4%	1.9%	14.8%
O=C(NC1CCN(Cc2ccccc2)CC1)c1cccc(S(=O)(=O)Nc2ccc(SC(F)F)cc2)c1	x	-2.9%	x	x	x	x
N#C/C(=C\c1ccncc1)c1ccccn1	-2.7%	-4.3%	x	-2.8%	5.6%	x
O=C(c1ccc(C#Cc2ccccc2)o1)N1CCN(c2ccccn2)CC1	u	0.9%	-13.7%	1.6%	2.6%	-4.7%
O=C(Nc1cc2c(cc1Cl)OCCO2)c1ccco1	19µM*	24.8%	12.6µM*	u	u	-3.3%
Cc1cc(C(=O)CSc2nnc(-c3ccc4c(c3)OCO4)o2)c(C)n1-c1ccc(F)cc1	-11.1%	1.7%	-64.7%	-1.1%	-6.1%	2.8%
CCCOc1ccc(Oc2nc(-c3ccncc3)nc3ccccc23)cc1	0.0%	-6.4%	x	-9.1%	-1.9%	x
O=C(c1ccc2oc(CCc3ccccc3)nc2c1)N1CC[C@H](O)C1	u	u	x	3.55µM*	1.41µM*	x
CC(C)c1ccc(/C=C/C(=O)N2CCOCC2)cc1	9.53µM*	u	x	3.16µM*	2.51µM*	x
COc1cc(OC)cc(C(=O)Nc2nc3ccccc3[nH]2)c1	10.7µM*	u	u	20.8%	u	-8.8%
Cc1cc(C(=O)COC(=O)c2ccc(O)cc2)c(C)n1CC(F)(F)F	x	u	x	2.82µM*	3.16µM*	x
COc1ccccc1C(=O)CSc1ccccn1	16.9µM*	u	27.9%	28.3%	u	-2.2%
O=C(CCN1C(=O)C2CCCCC2C1=O)Nc1nc2c(F)cc(F)cc2s1 (stereo not given)	-19.4%	u	x	2.51µM*	1.41µM*	x
O=C(Nc1cccnc1)c1ccc2ccccc2c1O	2.13µM*	u	x	2.51µM*	2µM*	x
CN(C)/C=C/C(=O)/C=C/c1ccc(Cl)cc1	13.5µM*	u	12.6µM*	u	u	-14.3%
COc1ccc(N2CCN(C(=O)c3cccc(NC(=O)c4ccco4)c3)CC2)cc1	2.6%	-7.3%	x	1.1%	5.3%	x
COc1ccc(-c2cc(C(=O)Nc3nc4c(C)cccc4s3)c3ccccc3n2)cc1OC	10.7µM*	-5.8%	-5.3%	7.3%	5.4%	-1.6%
Cn1c(NC(=O)c2cc(-c3ccc4c(c3)OCO4)nc3ccccc23)cc(=O)n(C)c1=O	2.13µM*	u	10µM*	29.6%	20.0%	u
COc1ccc2oc(C(=O)OCC(=O)Nc3cccc(S(=O)(=O)N4CCOCC4)c3)c(C)c2c1	u	1.0%	x	0.4%	0.4%	x
O=C(Nc1nccs1)c1ccc(NC(=O)C2CC=CCC2C(=O)O)cc1 (stereo not given)	16.9µM*	1.1%	-10.5%	5.8%	16.6%	-1.8%
CCOc1ccccc1CNC(=O)c1cnc2sc(N3CCC(C)CC3)nn2c1=O	-10.6%	x	x	x	x	x
O=C(Nc1ccccc1)Nc1cccc2cccnc12	6.01µM*	6.31µM*	14.1µM*	2.7%	23.4%	-6.7%
Cc1ccc(OCC(=O)NNC(=S)NC(=O)C(C)(C)C)c(Br)c1	26.9µM*	4.1%	-47.4%	0.7%	5.4%	3.3%
SMILES	FLuc modulator	ELG1 genotoxic	SMN2 splice up	NPC1 promoter act	Rab9 prom act	KinaseGlo FLuc
CNC(=O)Cn1nc(C)c2ccccc2c1=O	-0.9%	0.0%	17.1%	2.2%	4.47µM*	2.1%
c1ccc(Cc2nc(-c3ccccn3)no2)cc1	23.9µM*	u	25.1µM*	u	2.82µM*	-23.6%
Cc1ccc(/C=C2\Oc3cc(OC(=O)N4CCOCC4)ccc3C2=O)cc1	2.13µM*	-2.4%	-17.1%	7.8%	14.5%	-1.7%
CCN(Cc1ccccc1)C(=O)C1CCC(CNS(=O)(=O)c2ccc3c(c2)CCCC(=O)N3)CC1 (stereo not given)	6.3%	x	x	x	x	x
O=C(O)CCC(=O)CCC(=O)c1ccc(Cl)cc1	u	-0.5%	-4.4%	1.3%	-1.6%	7.7%
COc1ccc(-c2nc(-c3cccs3)no2)cc1	0.0849µM*	u	x	0.316µM*	0.1µM*	x
CC(C)c1ccc(/C=C2\SC(=O)N(CC(=O)NC3C=CS(=O)(=O)C3)C2=O)cc1 (stereo not given)	1.2µM*	5.2%	x	25.8%	22.5%	x
COc1ccc2cc3cc(C(=O)NCCCN4CCc5ccccc5C4)sc3nc2c1	9.53µM*	7.0%	15.8µM*	u	4.47µM*	-2.5%
COc1ccc(N2Cc3ccccc3C2)cc1Cl	u	20.6µM*	u	18.6%	u	-4.2%
Cc1ccc(NC(=S)NC2CCCC2)cc1C	u	6.4%	u	10.3%	u	1.0%
Cc1ccc(C(=O)Nc2cccc(-c3nc4ncccc4o3)c2)cc1	13.5µM*	-19.0%	x	29.2%	6.4%	x
Clc1ccc(CSc2snnc2-c2ccccc2)c(Cl)c1	13.5µM*	u	u	u	20.1%	-9.2%
COc1cc(-c2nc(Cc3ccccc3Cl)no2)cc(OC)c1OC	-0.5%	-2.4%	-22.0%	2.1%	0.4%	-1.7%
CC1(C)Cc2c(sc3nc(SCC(=O)O)nc(N)c23)CO1	-17.6%	-0.1%	x	-2.7%	2.4%	x
c1ccc2c(c1)Cc1cc3cc4c(cc3nc1-2)OCO4	x	x	0.501µM*	x	x	2.82µM*
CCCC1=Nc2cc(C(=O)NC3CCCC3)ccc2Sc2ccc(C)cc21	-11.4%	x	-26.0%	x	x	x
CCOc1ccccc1NC(=O)N1CCN(C)c2ncccc21	-0.4%	x	-19.0%	x	x	x
O=C(c1ccc(O)cc1)c1ccc(O)cc1O	-16.7%	3.4%	x	-1.0%	-4.2%	x
Cc1c(C(=O)Nc2nccs2)oc2ccc(Br)cc12	x	9.2µM*	x	x	x	x
Cc1nc2cccc([N+](=O)[O-])c2n1CCCN(C)C	x	x	2.0%[9.22 µM]	x	x	-1.1%[7.66 µM]
